In paper PMC10812921, “Transcriptional Coactivator BOB1 (OBF1, OCA-B) Modulates the Specificity of DNA Recognition by the POU-Domain Factors OCT1 and OCT2 in a Monomeric Configuration” one finds binding signal data, which are given here for 30 sequences.

The target in test [1] is POU1 (OCT1 POU domain) (human, UniProt P14859 260-458). Description: EMSA-SELEX-seq; no BOB1; 20 mM Tris-HCl pH 7.6, 140 mM NaCl, 10% glycerol, 0.5 mM EDTA, 0.05% Triton X-100, 0.1 mg/mL BSA, 0.1 mg/mL poly(dI-dC), 5 mM DTT, room temperature, 20 min; high values mean tight binding. The note with it: protein: recombinant; dsDNA, one strand shown. The method in brief:
(§1)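 With or without 28 ng coactivator protein, 30 ng of tagged POU-domain protein was combined with 300 ng of a PCR-amplified double-stranded random 35-nt library in 20 μL Tris–HCl pH 7.6 binding buffer for 20 min at RT. The protein came from E. coli BL21 and had been purified under denaturing conditions and renatured. Four rounds of cutting complex bands from native 6% PAGE, elution and PCR amplification preceded Illumina sequencing. The binding preference figure is the percentage of sequenced 8-mers matching a motif pattern.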
Background: In EMSA bound probe runs differently from free probe, usually more slowly.

In test [2] the target is T1, POU2 (OCT2 POU domain) (human, UniProt P09086 175-386).
T1 sequence: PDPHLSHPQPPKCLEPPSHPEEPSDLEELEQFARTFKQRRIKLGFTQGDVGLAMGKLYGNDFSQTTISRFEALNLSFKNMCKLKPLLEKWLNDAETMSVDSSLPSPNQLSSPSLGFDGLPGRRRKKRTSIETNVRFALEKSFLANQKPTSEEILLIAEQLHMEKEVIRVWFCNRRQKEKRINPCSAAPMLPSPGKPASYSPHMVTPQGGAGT
Described as above. Conditions: protein: recombinant; dsDNA, one strand shown. The method in brief: as §1

In test [3] the target is POU1 (OCT1 POU domain);BOB1 (OBF1, OCA-B) (human;human, UniProt P14859;Q16633 260-458;1-256, |). Description: EMSA-SELEX-seq; with BOB1 (ternary complex band); 20 mM Tris-HCl pH 7.6, 140 mM NaCl, 10% glycerol, 0.5 mM EDTA, 0.05% Triton X-100, 0.1 mg/mL BSA, 0.1 mg/mL poly(dI-dC), 5 mM DTT, room temperature, 20 min; high values mean tight binding. The note with it: protein: recombinant;recombinant; copies: 1;1; dsDNA, one strand shown. The method in brief:
as §1

Test [4] has as its target T2, POU2 (OCT2 POU domain);BOB1 (OBF1, OCA-B) (human;human, UniProt P09086;Q16633 175-386;1-256, |).
T2 sequence 1: T1 sequence
T2 sequence 2: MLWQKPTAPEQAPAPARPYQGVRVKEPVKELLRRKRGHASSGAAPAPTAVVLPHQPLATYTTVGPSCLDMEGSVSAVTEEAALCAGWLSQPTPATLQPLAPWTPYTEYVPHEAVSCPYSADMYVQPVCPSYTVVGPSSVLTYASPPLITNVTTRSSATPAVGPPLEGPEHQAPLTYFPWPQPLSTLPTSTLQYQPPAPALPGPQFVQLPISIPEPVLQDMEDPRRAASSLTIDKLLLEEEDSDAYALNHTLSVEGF
The test is described as above. The note with it: protein: recombinant;recombinant; copies: 1;1; dsDNA, one strand shown. An outline of the steps:
as §1

Sequence of POU1 (OCT1 POU domain) (P14859 260-458): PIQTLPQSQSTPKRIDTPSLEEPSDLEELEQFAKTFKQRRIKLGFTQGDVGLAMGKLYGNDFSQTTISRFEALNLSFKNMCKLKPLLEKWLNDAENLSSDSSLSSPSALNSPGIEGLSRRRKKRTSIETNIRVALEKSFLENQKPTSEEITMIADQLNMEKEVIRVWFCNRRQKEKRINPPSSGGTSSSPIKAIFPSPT

On to AGCCAAAT, for which the binding signal in test [1] was 0.0858 % of ANNNNAAN 8-mers; in test [2] it was 0.0702 % of ANNNNAAN 8-mers; in test [3], 0.167 % of ANNNNAAN 8-mers; in test [4], 0.0892 % of ANNNNAAN 8-mers.
Consider ACAATAAA, for which the binding signal in test [1] is 0.0481 % of ANNNNAAN 8-mers; in test [2], 0.0495 % of ANNNNAAN 8-mers; in test [3] it was 0.0453 % of ANNNNAAN 8-mers; in test [4], 0.0396 % of ANNNNAAN 8-mers.
For AGCACAAG, the binding signal is 0.0168 % of ANNNNAAN 8-mers in test [1], 0.0196 % of ANNNNAAN 8-mers in test [2], 0.0183 % of ANNNNAAN 8-mers in test [3] and 0.0124 % of ANNNNAAN 8-mers in test [4].
In the case of AAACTAAT, the binding signal was 0.104 % of ANNNNAAN 8-mers in test [1], 0.129 % of ANNNNAAN 8-mers in test [2], 0.0808 % of ANNNNAAN 8-mers in test [3] and 0.0925 % of ANNNNAAN 8-mers in test [4].
As for ATAGTAAA, the binding signal in test [1] was 0.12 % of ANNNNAAN 8-mers; in test [2] it was 0.115 % of ANNNNAAN 8-mers; in test [3] it was 0.128 % of ANNNNAAN 8-mers; in test [4] it was 0.106 % of ANNNNAAN 8-mers.
For the sequence ACGTCAAT, the binding signal in test [1] was 0.0339 % of ANNNNAAN 8-mers; in test [2], 0.0426 % of ANNNNAAN 8-mers; in test [3] it was 0.0269 % of ANNNNAAN 8-mers; in test [4], 0.0322 % of ANNNNAAN 8-mers.
On to AGGTGAAG, for which the binding signal in test [1] was 0.04 % of ANNNNAAN 8-mers; in test [2], 0.0386 % of ANNNNAAN 8-mers; in test [3] it was 0.0339 % of ANNNNAAN 8-mers; in test [4], 0.0471 % of ANNNNAAN 8-mers.
As to AGTGAAAG, the binding signal is 0.0469 % of ANNNNAAN 8-mers in test [1], 0.0409 % of ANNNNAAN 8-mers in test [2], 0.0624 % of ANNNNAAN 8-mers in test [3] and 0.0504 % of ANNNNAAN 8-mers in test [4].
For the sequence AGTCTAAG, the binding signal in test [1] is 0.0236 % of ANNNNAAN 8-mers; in test [2], 0.0322 % of ANNNNAAN 8-mers; in test [3], 0.0343 % of ANNNNAAN 8-mers; in test [4] it was 0.0297 % of ANNNNAAN 8-mers.
For AGTTAAAG, the binding signal in test [1] was 0.0545 % of ANNNNAAN 8-mers; in test [2] it was 0.0564 % of ANNNNAAN 8-mers; in test [3], 0.064 % of ANNNNAAN 8-mers; in test [4], 0.0528 % of ANNNNAAN 8-mers.
In the same order, the values of ATTAAAAC are 0.108 % of ANNNNAAN 8-mers, 0.122 % of ANNNNAAN 8-mers, 0.0757 % of ANNNNAAN 8-mers and 0.0718 % of ANNNNAAN 8-mers.
On to AAAAGAAT, for which the binding signal in test [1] was 0.0858 % of ANNNNAAN 8-mers; in test [2] it was 0.088 % of ANNNNAAN 8-mers; in test [3] it was 0.0937 % of ANNNNAAN 8-mers; in test [4], 0.0817 % of ANNNNAAN 8-mers.
AGCGGAAT: the binding signal was 0.0622 % of ANNNNAAN 8-mers in test [1], 0.0725 % of ANNNNAAN 8-mers in test [2], 0.0546 % of ANNNNAAN 8-mers in test [3] and 0.0636 % of ANNNNAAN 8-mers in test [4].
As to ATAACAAC, the binding signal in test [1] was 0.0252 % of ANNNNAAN 8-mers; in test [2] it was 0.0391 % of ANNNNAAN 8-mers; in test [3], 0.0222 % of ANNNNAAN 8-mers; in test [4] it was 0.0347 % of ANNNNAAN 8-mers.
Consider ACGGGAAC, for which the binding signal was 0.0225 % of ANNNNAAN 8-mers in test [1], 0.027 % of ANNNNAAN 8-mers in test [2], 0.0215 % of ANNNNAAN 8-mers in test [3] and 0.0231 % of ANNNNAAN 8-mers in test [4].
In the case of ACGATAAA, the binding signal in test [1] was 0.037 % of ANNNNAAN 8-mers; in test [2], 0.0432 % of ANNNNAAN 8-mers; in test [3] it was 0.0324 % of ANNNNAAN 8-mers; in test [4] it was 0.0487 % of ANNNNAAN 8-mers.
The like results for ACCTTAAC were, in that order, 0.0118 % of ANNNNAAN 8-mers, 0.0173 % of ANNNNAAN 8-mers, 0.0152 % of ANNNNAAN 8-mers and 0.0149 % of ANNNNAAN 8-mers.
As to ACGACAAT, the binding signal in test [1] is 0.029 % of ANNNNAAN 8-mers; in test [2] it was 0.0299 % of ANNNNAAN 8-mers; in test [3], 0.025 % of ANNNNAAN 8-mers; in test [4] it was 0.0297 % of ANNNNAAN 8-mers.
Take AATACAAC: the binding signal in test [1] is 0.0412 % of ANNNNAAN 8-mers; in test [2] it was 0.0403 % of ANNNNAAN 8-mers; in test [3], 0.0336 % of ANNNNAAN 8-mers; in test [4], 0.0545 % of ANNNNAAN 8-mers.
On to ATCGTAAT, for which the binding signal in test [1] was 0.085 % of ANNNNAAN 8-mers; in test [2] it was 0.108 % of ANNNNAAN 8-mers; in test [3], 0.0679 % of ANNNNAAN 8-mers; in test [4] it was 0.0768 % of ANNNNAAN 8-mers.
In the case of AGCGAAAC, the binding signal in test [1] was 0.0183 % of ANNNNAAN 8-mers; in test [2], 0.023 % of ANNNNAAN 8-mers; in test [3], 0.0137 % of ANNNNAAN 8-mers; in test [4] it was 0.0198 % of ANNNNAAN 8-mers.
As to AGGCAAAT, the binding signal is 0.77 % of ANNNNAAN 8-mers in test [1], 0.546 % of ANNNNAAN 8-mers in test [2], 2.22 % of ANNNNAAN 8-mers in test [3] and 2.15 % of ANNNNAAN 8-mers in test [4].
In the same order, the values of ACTTAAAG are 0.0328 % of ANNNNAAN 8-mers, 0.0437 % of ANNNNAAN 8-mers, 0.0328 % of ANNNNAAN 8-mers and 0.0462 % of ANNNNAAN 8-mers.
Regarding ATATGAAA, the binding signal in test [1] is 0.159 % of ANNNNAAN 8-mers; in test [2] it was 0.164 % of ANNNNAAN 8-mers; in test [3], 0.226 % of ANNNNAAN 8-mers; in test [4], 0.239 % of ANNNNAAN 8-mers.
On to ATACGAAA, for which the binding signal in test [1] was 0.0698 % of ANNNNAAN 8-mers; in test [2] it was 0.0777 % of ANNNNAAN 8-mers; in test [3], 0.0698 % of ANNNNAAN 8-mers; in test [4] it was 0.0693 % of ANNNNAAN 8-mers.
Regarding ACCCAAAT, the binding signal in test [1] was 0.0477 % of ANNNNAAN 8-mers; in test [2], 0.0391 % of ANNNNAAN 8-mers; in test [3] it was 0.0753 % of ANNNNAAN 8-mers; in test [4], 0.0355 % of ANNNNAAN 8-mers.
The like results for AGCTAAAT were, in that order, 0.0652 % of ANNNNAAN 8-mers, 0.0633 % of ANNNNAAN 8-mers, 0.0738 % of ANNNNAAN 8-mers and 0.0479 % of ANNNNAAN 8-mers.
Turning to AGTCCAAA, the binding signal is 0.0256 % of ANNNNAAN 8-mers in test [1], 0.0299 % of ANNNNAAN 8-mers in test [2], 0.0332 % of ANNNNAAN 8-mers in test [3] and 0.0281 % of ANNNNAAN 8-mers in test [4].
In the same order, the values of AGTTTAAT are 0.129 % of ANNNNAAN 8-mers, 0.156 % of ANNNNAAN 8-mers, 0.0882 % of ANNNNAAN 8-mers and 0.111 % of ANNNNAAN 8-mers.
In the case of ATAATAAC, the binding signal was 0.0873 % of ANNNNAAN 8-mers in test [1], 0.101 % of ANNNNAAN 8-mers in test [2], 0.0496 % of ANNNNAAN 8-mers in test [3] and 0.0603 % of ANNNNAAN 8-mers in test [4].
